Bioassay records as filed in PubChem.
Most compounds without a hit are left out; they make up all but 1.6% or so of the library.
KCNQ2 inh – inhibitors of rat KCNQ2 potassium channel | O88943 | B-score at 10 µM | CHO-K1 KCNQ2, FluxOR thallium flux, 20 min; active compounds read low | actives 1.1% (n = 310,000) | AID 2156;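 active = fluorescence ratio B-score at most minus 3 library SDs, with starting brightness B-score within 2 library SDs, cut at about -5.5 in these data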
KCNQ2 enhance – potentiators of rat KCNQ2 potassium channel. CHO-K1 KCNQ2, FluxOR thallium flux fluorescence; active compounds read high. B-score at 10 µM. actives 0.54% (n = 310,000);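 active = fluorescence ratio B-score at least 3 SD of library B-scores, with initial fluorescence B-score within 3 of them, cut at about 5.3 in these data; same plate scores as AID 2156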;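 also: B-score of peak minus minimum over baseline fluorescence ratio after K+ and Tl+ stimulus; positive B-score means potentiation of KCNQ2 with more thallium influx and brighter signal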
Large screens that a line does not name were inactive.

CCCCCN(C(=O)CCC(=O)OCC(=O)N(C)Cc1ccc(C)cc1)c1c(N)n(CCCC)c(=O)[nH]c1=O	none (no result: KCNQ2 enhance)
C=CCOc1ccc(CNCC2CCCO2)cc1 (centres undefined)	none (no result: KCNQ2 enhance)
COc1ccc(-c2cc(C(=O)N3CCN(C(c4ccccc4)c4ccccc4)CC3)no2)cc1	none (no result: KCNQ2 enhance)
COc1ccccc1N(CC(O)CN1CCOCC1)S(=O)(=O)c1ccccc1 (centres undefined)	none (no result: KCNQ2 enhance)
CC1CCN(CCCCOc2ccccc2[N+](=O)[O-])CC1	none
O=C(c1cccs1)N1CCN(c2nnc(-c3ccccc3)c3ccccc23)CC1	KCNQ2 inh -5.9
O=C(COc1cc(O)c2c(=O)cc(-c3ccccc3)oc2c1)c1ccccc1	KCNQ2 inh -5.9
Cc1ccc(NC(=O)CSc2nc3ccccc3c(=O)n2CCCC(=O)NCCCN2CCOCC2)cc1	none (no result: KCNQ2 enhance)
Cc1cccc(NS(=O)(=O)c2cc(C(=O)OC(C)C(=O)NCc3ccc4c(c3)OCO4)ccc2C)c1 (centres undefined)	KCNQ2 inh -6.4
N/C(=N\OC(=O)c1cc(-c2ccccc2)nc2ccccc12)c1ccc(Cl)cc1	KCNQ2 inh -6.2
Cc1ccc2c(c1)cc(CN(Cc1ccco1)C(=O)N1CCOCC1)c1nnnn12	KCNQ2 inh -8.82
COc1ccc(-c2noc(CSc3nc4ccccc4c(=O)n3-c3ccc(C)cc3)n2)cc1	KCNQ2 inh -5.7
O=Cc1ccc(OC(=O)c2cccnc2)cc1	none
Cc1ccc(N=C2SC(C(=O)NCCc3ccccc3)CC(=O)N2C)cc1C (centres undefined)	none
CCS(=O)(=O)c1nc(S(=O)(=O)c2ccc(C)cc2)c(NCCCn2ccnc2)s1	none
O=C(COc1ccccc1)NCC(c1ccco1)N1CCN(c2ccc(F)cc2)CC1 (centres undefined)	none (no result: KCNQ2 enhance)
Clc1cccc(-c2nc(NCCCN3CCOCC3)c3ccccc3n2)c1	none (no result: KCNQ2 enhance)
CC(C)(C)c1ccc(S(=O)(=O)N2CCN(CC(=O)NC(=O)NC3CCCCC3)CC2)cc1	none (no result: KCNQ2 enhance)
COc1ccc(-c2nc(CS(=O)(=O)CC(=O)NCc3ccccc3Br)c(C)o2)cc1	KCNQ2 inh -7.75
CCCCC(=O)Nc1ccc2c(c1)nc(CCN1CCN(C)CC1)n2C	none
O=C(NCC(=O)N1CCCC(C(F)(F)F)C1)c1ccc(Oc2ccccc2)cc1 (centres undefined)	none
COc1ccc(CN(C)CC(O)COc2ccc(-c3ccccc3)cc2)cc1OC (centres undefined)	none
CCC(C(=O)OCC(=O)Nc1cccc(OC)c1)c1ccccc1 (centres undefined)	none (no result: KCNQ2 enhance)
C=CCn1c(=O)c(C(=O)Nc2ccccc2C)c(O)c2ccccc21	KCNQ2 inh -6.1
CCOC(=O)c1c(CN2CCOCC2)n(-c2ccccc2)c2cc(Br)c(OC)cc12	none (no result: KCNQ2 enhance)
Cc1ccccc1CSCc1nc(N)nc(Nc2ccccc2C)n1	none
Cc1cc(C)n(NC(=S)NC2CCCC2)c(=O)c1C#N	none
COc1ccc(C(=O)COC(=O)COc2cc(C)cc(C)c2)cc1	none
COc1ccc(-c2csc(N3CCN(c4cc(C)nc5ccccc45)CC3)n2)cc1OC	KCNQ2 inh -6.3
CCN(CC)c1ccc(S(=O)(=O)Nc2cc(Cl)ccc2Cl)cc1NC(=S)NC(=O)C1CCCC1	KCNQ2 inh -7.07
COC(=O)Cn1c(=O)c2c(nc(Br)n2Cc2ccccc2Cl)n(C)c1=O	KCNQ2 inh -5.8
Cc1cccc(-n2nc3c(c2NC(=O)CCCl)CSC3)c1	none (no result: KCNQ2 enhance)
O=C(Nc1ccc([N+](=O)[O-])cn1)c1cc(-c2cccc(Cl)c2)nc2ccccc12	KCNQ2 inh -5.6
COc1ccc(CNS(=O)(=O)c2c(C(=O)N3CCCCCC3)c(C)n(C)c2C)cc1	none (no result: KCNQ2 enhance)
N#Cc1ccc(OCC(=O)Nc2ccc3[nH]c(=O)[nH]c3c2)cc1	none (no result: KCNQ2 enhance)
CCC1=NN(C(=O)COc2ccccc2)C(O)(c2ccc(Br)cc2)C1 (centres undefined)	KCNQ2 inh -6
CCc1ccc2nc(NC(=O)C3CSC4(C)CCC(=O)N34)sc2c1 (centres undefined)	none (no result: KCNQ2 enhance)
Nc1nc2c(Cl)cc(Cl)cc2s1	none
CC(C(=O)NC1CCCC1)N(C(=O)c1ccc(-c2ccccc2)[nH]1)c1ccccc1F (centres undefined)	KCNQ2 inh -6.45
CC(C(=O)NCc1ccc(Cl)cc1)n1cccc1C(=O)c1ccccc1 (centres undefined)	none
O=C(Cn1c(=O)n(Cc2ccc3c(c2)OCO3)c(=O)c2ccccc21)N1CCCc2ccccc21	none (no result: KCNQ2 enhance)
COc1ccc(C=C(c2nc3ccccc3s2)c2nc3ccccc3s2)cc1O	none (no result: KCNQ2 enhance)
COc1ccc(CCNC(=O)c2ccccc2N(C)S(=O)(=O)c2ccccc2)cc1	none
COc1ccc(CC(=O)Nc2cccc(-c3nnc(-c4cccc(C)c4)o3)c2)cc1OC	KCNQ2 inh -7.02
O=C(Nc1cccc(C(=O)O)c1)/C(=C\c1ccc2c(c1)OCO2)NC(=O)c1ccccc1Cl	none (no result: KCNQ2 enhance)
COC(C[C@@H](O)[C@H](C)[C@@H](O)COCc1ccccc1)OC	none (no result: KCNQ2 enhance)
O=C(Nc1cccc(C(=O)O)c1)/C(=C\c1ccccc1Cl)NC(=O)c1ccco1	none
CCOC(=O)Cn1nc(-c2ccccc2)nc1-c1ccccc1	none (no result: KCNQ2 enhance)
COc1ccccc1C(=O)NCCC(=O)NNC(=O)Cn1ccc(C(F)(F)F)n1	none
COc1ccc(NC(=O)CN2C(=O)CSc3ncccc32)cc1	none (no result: KCNQ2 enhance)
CSc1nc(C)cc(-c2cc(C(=O)Nc3ccccc3)on2)n1	none
Cc1ccccc1-n1c(-c2ccc(=O)[nH]n2)n[nH]c1=S	none
CCc1ccc(OCC(=O)Nc2ccc3oc(=O)ccc3c2)cc1	none (no result: KCNQ2 enhance)
CCOc1ccc(C(=O)CCN2CCCCCC2)cc1	KCNQ2 inh -6.6
COC(=O)c1ccc(C(=O)O)nc1	none (no result: KCNQ2 enhance)
O=C(Nc1cccc(N=Cc2cc(Cl)cc(Br)c2O)c1)c1ccco1	KCNQ2 enhance 10
O=C(COc1ccc(S(=O)(=O)N2CCCC2)cc1)NCc1cccnc1	none (no result: KCNQ2 enhance)
Cc1ccc(OCC(=O)NC2CCCc3ccccc32)c(C)c1 (centres undefined)	none (no result: KCNQ2 enhance)
CCCCOC1(c2ccccc2)OC(=O)c2ccccc21 (centres undefined)	none (no result: KCNQ2 enhance)
CC(NC(=O)Cc1cccc(C(F)(F)F)c1)c1ccc(F)cc1 (centres undefined)	none
O=[N+]([O-])c1ccc(C2(O)CN(c3ccccc3)C3=[N+]2CCS3)cc1 (centres undefined)	KCNQ2 inh -6.52
CCN(CC(=O)Nc1ccccc1C(F)(F)F)C(=O)c1oc2ccc(OC)cc2c1C	KCNQ2 inh -6.02
CC(C)C(CCNC(=O)CC(Cc1ccccc1)c1ccco1)c1ccco1 (centres undefined)	KCNQ2 inh -14
CC(C)c1nc(N2CCN(C(=O)c3ccccc3)CC2)c(C#N)c2c1COC(C)(C)C2	none (no result: KCNQ2 enhance)
COc1ccc(N(CC(=O)NC2CCCCC2)C(=O)CCCC(=O)Nc2ccccn2)cc1	none
Cc1nn(C(C)(C)C)c(OC(=O)C2CCCC2)c1S(=O)(=O)c1ccccc1	KCNQ2 inh -5.96
CCN1CCN(S(=O)(=O)c2ccc(Cl)c(C(=O)N(C)Cc3ccc(F)cc3)c2)CC1	none
FC(F)(F)c1cccc(NC(=S)Nc2cccc(NC(=S)Nc3cccc(C(F)(F)F)c3)n2)c1	none
COC(=O)c1cn(NC(=O)Cc2ccc(Cl)c(Cl)c2)c(=O)c2ccccc12	KCNQ2 enhance 29.8
CCOC(=O)/C(C#N)=C/C1=C(N2CCOCC2)C(C)(C)OCC1	none
Cc1ccc(CN2CC(C(=O)N3CCN(c4ccccc4O)CC3)CC2=O)cc1 (centres undefined)	none
COc1ccc(C2CC(c3ccccc3)n3nc(NC(=O)c4cccs4)nc3N2)cc1 (centres undefined)	KCNQ2 inh -5.61
CS(=O)(=O)N1CCC(Oc2ccccc2C(=O)N2CCC[C@H]2CO)CC1	none
O=C(CSCc1ccccc1)N1CCN(c2cccc(C(F)(F)F)c2)CC1	KCNQ2 inh -6.5
O=C(NCc1ccccc1Cl)c1cnccc1C(F)(F)F	KCNQ2 enhance 7.42
CC(C)(O)c1[nH]c2ccc(C#N)cc2c1C(C)(C)O	none (no result: KCNQ2 enhance)
Cc1sc2nc(C(C)C)nc(SCC(=O)N3c4ccccc4CC3C)c2c1C (centres undefined)	none
